Data on 68 sequences can be found in PubChem BioAssay AID1508600 (Functional Genomics Laboratory (NCATS/FGL), 2020).

Hit rate of the full screen: of about 53,000 sequences, about 3,700 (7%) were called active. The full list was thinned out, with actives kept by preference. A number with no mark means an inactive call.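 How the source made its calls: active means gene knockdowns whose robust z-score for IL-1 alpha signal is at least 2 or at most -2, so actives lie on both sides; inactive means the rest.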

This assay in a line: Components of the Cytosolic LPS Sensing Pathway: Gene Identification via Genome-wide siRNA Screen.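 Further: robust z of the log signal after scaling to non-targeting control siRNA wells of the plate.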 The following applies: RAW264.7 macrophages, IL-1a HTRF, actives lie on both sides, screened at 100 nM (by protocol), cells primed 5 h with Pam3CSK4 first. In a few lines: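 RAW264.7 mouse macrophages reverse-transfected with single siRNAs (100 nM final) for 48h, primed with Pam3CSK4 for 5 hours, then transfected with LipidA for 24 hour. Supernatant IL-1a read by HTRF; values normalized to negative-control median, log-transformed robust z-scores.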
With CGGUGAUAGUGGAGUUUGUTT against Olfr266, the z-score was 0.542.

Turning to GGUCCACUUGCCAUCUAUUTT against Zfp54, the z-score was -1.09.

Turning to GCCACGUCUGAACACUUCATT against Vamp8, the z-score was 0.873.

Take CGCUGCCUAAACAAGAUUATT against Cacna1f: the z-score was 3.28 (active).

In the case of GGAUUGUCAGAAAUCCUGATT against Adat2, the z-score is -1.22.

As to CCACACUUUUCAGUAUAAUTT against Lin54, the z-score was 0.897.

As to GGCUUUCACGCUUUGACAATT against Ap1m2, the z-score was 0.209.

For GGUGACUACUACAGGAAACTT against Hps1, the z-score was 2.3 (active).

Regarding GCAGAUCAUUCCCGUGUUGTT against P2ry14, the z-score is 0.565.

Take GGAUCCUGUCCACAAGCACTT against Astn1: the z-score was 0.519.

Regarding GGAGCAGUAUAUCCUACAUTT against Olfr510, the z-score was 2.82 (active).

As for GCAUGUUUACGUUCCUGACTT against Slc2a12, the z-score was -0.0386.

On to GCAGUCAUGGGUUCUUAAGTT against Gng3, for which the z-score is 0.109.

In the case of CGGGCUAUCUGGAACUAUATT against Sesn1, the z-score is -0.466.

With GGUAAUGCUGUGGAGUCUUTT against Wdr53, the z-score was -2.59 (active).

Regarding CCGGAGUGACCAUAUUCGUTT against Fgr, the z-score is -0.446.

On to GGGAGAUCUCUCACAGAUCTT against Gja10, for which the z-score is 1.41.

As to GGCUGACCUUCUGUGCUGATT against Olfr876, the z-score was -0.98.

As for GCAUUGUGCUCAAAUCUGCTT against C1qtnf7, the z-score was -0.168.

Turning to GGGUUGUCCUGAACUUUAATT against Npr1, the z-score is 0.236.

As to GGUCUUGGAGGAUCCCAAUTT against Tex13a, the z-score was -1.55.

Regarding GGAUUGCCCUGUUGUGGUGTT against Snx17, the z-score was -0.227.

Regarding GCGAGUGCUUGGCUAUUAUTT against Ckap2, the z-score is -0.234.

Turning to GCCAUCUACUUUGUUAUAGTT against Kcnk4, the z-score is 0.725.

Take GCAGGUCUAAAACUCUCAUTT against Sfmbt1: the z-score is 2.38 (active).

With “GGAAGGAUUCUGGAAACAGTT against 2210409E12Rik”, the z-score is -2.1 (active).

As to GGAGCCAGUGACAAUAAAUTT against Mtag2, the z-score was -1.1.

For GCUUUCCACCACGUACUGATT against Plekha6, the z-score is -0.0754.

Take GCACUCAGAACAACUAAAATT against Dglucy: the z-score was 0.641.

For the sequence GGCAGAAUCAGUUGAAAUUTT against Terf2ip, the z-score was 0.917.

In the case of GGUGAUUUAGUUGUGUAAATT against Calcr, the z-score was 0.294.

As to GCGGAUUUACACCUUAUCUTT against Bpi, the z-score was -1.15.

Take CCUUGGCCAAUCUCCACAATT against Ptpmt1: the z-score is -0.485.

Consider GGCUAUGAAAGUGACAAUCTT against Tsen15, for which the z-score was -2.74 (active).

GGUGGUCUGAUCGUAGACATT against Lrrc61: the z-score is 0.672.

For GAUUUUCCUGCUCACAAUGTT against Olfr1269, the z-score was 1.03.

With GCUUGCACUGGACUCAACUTT against Pax4, the z-score is -2.76 (active).

Regarding CCUGGAGAUCCCUCACUUUTT against Olfr1351, the z-score was 1.39.

In the case of CCACGUAUUGUUAGUAGAATT against Ei24, the z-score is 0.251.

For CGGACGAUUCGUGUCAAUUTT against Ppie, the z-score is 0.619.

In the case of “GGACAAAAUUGAACACAAGTT against Pogz”, the z-score was 2.86 (active).

As to GGAAAUGAGUGAAGAUGAATT against Cdk11b, the z-score is -0.186.

As for CCCAACACAAUAUUUGCCATT against Nfyc, the z-score was 0.019.

As to CGUGUAAACGCAAUUAAAATT against Zfp870, the z-score was 0.272.

On to CCACUAAUCUUCUUCUACATT against Olfr1311, for which the z-score was -2.08 (active).

Regarding “GGUUUUGGGCAAAAUUGAGTT against Edf1”, the z-score is -0.899.

GGUGAACGAACAUUGGUAUTT against Sorbs3: the z-score was -0.614.

As for GGAUCAAAAAAAAACUGGATT against Sinhcaf, the z-score is 1.19.

With CCCUUACAACUCAAGUAUCTT against Lrig3, the z-score is 2.1 (active).

GGAGAGUGCUGUGAAGCCATT against Vegfb: the z-score was -0.943.

Turning to CCUAGACAAAGUUUCAAACTT against Xrcc4, the z-score was -0.662.

Turning to GGGUGAAAAGCAUUUCUGUTT against Actrt3, the z-score is 0.583.

Turning to GGAUUAAAGAAAGACAUUGTT against Yme1l1, the z-score is -2.04 (active).

Consider CCAUUGUGAUCAAGAUAAATT against Cggbp1, for which the z-score is -0.35.

For the sequence “GGGUAUAGGGAUGGUGAAUTT against Ppil1”, the z-score is 0.834.

For the sequence GGAAAAGGAGGUGGUACUGTT against Acan, the z-score is 0.743.

As for GGGCAUUGAAGCAAAUAUATT against Tmprss15, the z-score is 0.323.

Consider GGAAUGAGGGUAAUGAAUATT against Plin3, for which the z-score is -1.74.

For GGACAAUGCAGUGCUGAAATT against Car2, the z-score was 3.37 (active).

With GGCCCAUUGUUUGAGCCCATT against A530013C23Rik, the z-score is -0.961.

Regarding GGAAAUUUGGAAAUUGCCUTT against Ntm, the z-score was 2.46 (active).

Turning to GGAAGAGGAGAGGAAGAAGTT against Dync1i1, the z-score is 1.91.

As for CCUUGAUUGAGCCUGACUUTT against Hook2, the z-score was 0.543.

For GGGCUCGUUAAUCUUUUACTT against Nop10, the z-score is 0.753.

Turning to CCACAAGUUCACUAAGGAGTT against Six3, the z-score was 0.193.

As to GGAACUUUUCAUCCUGAAGTT against Fgl1, the z-score was 0.0919.

On to GCCAUGUGAGACUCUUAUATT against Slc2a9, for which the z-score is 0.62.

With GGUCUACGCUAUCCUAGUUTT against Grin1, the z-score is -2.23 (active).
